Results on 21 compounds are retold here after PubChem BioAssay AID1259418 (Broad Institute, 2018).

Each structure is given as a SMILES string. The campaign covered roughly 3,400 compounds. About 840 (25%) were called active. Not shown: some 11% with an inconclusive outcome. A selection follows. Entries with a potency or affinity are not part of this list. A number with no mark means an inactive call.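 How the source made its calls: active means fitted half-maximal concentration of signal decrease at or below twice the sample's top tested concentration; inconclusive means flat curve between -70 and -30 percent, or poor fit; inactive means flat within 30 percent, signal rise, or potency above limit.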

This assay in a line: T. gondii growth inhibition with IFN-gamma, dose response, cell-based, ME49Luc, HeLa, luciferase, 72 h (AID 1259418). The settings on record: T. gondii ME49Luc in IFN-y HeLa, hits give low values, -100% = high-dose IFN-γ control wells; at 19.5 µM unless noted.
For `COc1ccc(-c2nc(Nc3ccc(C)c(C)c3)c3ccccc3n2)cc1`, the max activity is 21.6% [at 0.16 µM].
As for `CC1(C)C2CCC1(CS(=O)(=O)O)C(=O)/C2=C\c1ccc(/C=C2/C(=O)C3(CS(=O)(=O)O)CCC2C3(C)C)cc1`, the figure is 14.9%; as for `CCn1c(C2CCCN(C(=O)CCN3CCCCCC3=O)C2)nn(C)c1=O` (stereo unspecified), 20.9%.
The figure for `CN1C(=O)CCc2cc(NC(=O)c3ccnn3C)ccc21` is 26.8%; for `Cc1cc2cc(CNc3ncnc4c3nnn4C)ccc2[nH]1` it is 9.49% [at 10 µM]; for `COc1ccc(C)cc1NC(=O)Nc1ccc(-c2nc(-c3cccc(Br)c3)co2)cc1` it is -11.7% [at 0.35 µM].
The figure for `CC1CCCCN1CCNS(=O)(=O)c1cc(-c2nc(C(C)(C)C)cs2)cs1` (stereo unspecified) is -20.5%; for `COc1ccc(-c2nc(N3CCC(Cc4ccccc4)CC3)c3ccccc3n2)cc1` it is 16.4%.
For `Cc1ccc(-c2coc(-c3ccc(NC(=O)Cc4cccs4)cc3)n2)cc1`, the max activity is -53.8% [at 0.68 µM].
As for `COc1cccc(CNC2=NCCNC23CCN(S(=O)(=O)c2ccc(C(C)C)cc2)CC3)c1`, the figure is -13.5% [at 0.35 µM].
Consider `Cc1nc(CCNC(=O)[C@H]2CCCN2S(=O)(=O)c2ccc(C(C)(C)C)cc2)cs1`, for which the max activity is 7.93% [at 5 µM].
The figure for `CCCCC(=O)N1CCC(C(=O)NCCc2csc(-c3ccccc3)n2)CC1` is 6.78% [at 2.6 µM]; for `CCc1nc(OCC(=O)Nc2ccc3c(c2)OCO3)c2ccccc2n1` it is 23.2% [at 10 µM]; for `CCOC(=O)C1CCCN(S(=O)(=O)c2cc(-c3nc(C)c(C)s3)sc2C)C1` (stereo unspecified) it is 14.9% [at 0.16 µM].
As for `COc1ccc2c(c1)NC1(CCN(C(=O)c3ccc(C(C)(C)C)cc3)CC1)c1cccn1-2`, the figure is -6.3% [at 0.35 µM].
Take `CN1C(=O)CCc2cc(NC(=O)C3CCCO3)ccc21` (stereo unspecified): the max activity is 17.1%.
In the case of `COc1cccc(-c2nc(CN(c3ccc(C)cc3)S(=O)(=O)c3cccs3)c(C)o2)c1OC`, the max activity was 2.85%.
The figure for `COc1ccc(N(Cc2nc(-c3ccccc3)oc2C)S(=O)(=O)c2cccs2)cc1` is 14.6%; for `CCOc1ccc(N(Cc2nc(-c3ccccc3OCC)oc2C)S(=O)(=O)c2cccs2)cc1` it is 8.57% [at 10 µM]; for `COc1ccccc1-c1nc(Cn2nnc(-c3nc(-c4ccc(SC)cc4)no3)c2C)c(C)o1` it is 10.9% [at 0.16 µM].
The figure for `CCOc1ccc(NC(=O)Nc2ccc(-c3nc(-c4cc(C)ccc4C)co3)cc2)cc1` is -9.48% [at 1.35 µM].
